Rows were chosen to be rich in hits. Some 12% of all compounds tested hit in one or more screens of this group.
HCV inhibitor: blocks hepatitis C virus | Huh7.5.1 HCVcc-Cre infection, luciferase reporter, 44 h | Potency, µM (titrated, usually from 41.8 µM), for inactives: at the highest dose activity change, negative = inhibition, usual class: inhibitors | 340,000 compounds, 3.4% hits | AID 651820; also: % is scaled to controls: 0 for no effect and ±100 for the full control effect
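Infectious HCV cell culture screen: compound-treated cells (1,000/well, pre-plated 4 h) are infected with HCVcc-Cre at roughly 0.5 moi and grown 44 h. Infection is quantified by luciferase signal after 15 min substrate incubation at room temperature.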
AMA1-RON2 inh: inhibitors of Plasmodium falciparum AMA1-RON2 interaction; AlphaScreen AMA1-biotinylated RON2 peptide binding; Potency, µM (highest dose often 58.2 µM), for the others: at the highest dose activity change, negative = inhibition, most hits filed as inhibitors; 360,000 compounds, 0.2% hits;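 also: 0% = vehicle wells and -100% = peptide control; nearly all actives have a fitted effect of over 45% in size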
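AMA1 (3D7) with his tag at 25 nM final met compounds first, then biotinylated RON2 peptide at 25 nM; detection used donor plus acceptor beads, 10 µg/mL apiece, read by AlphaScreen after 30 min at room temperature.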
Pf growth 96h: P. falciparum growth inhibition at 96 hour, primary screen for plastid delayed-death inhibitors; P. falciparum luciferase reporter growth, 96 h; Potency, µM (highest dose often 28.7 µM), for inactives: top-dose activity change, negative = inhibition, usual class: inhibitors; 320,000 compounds, 6.9% hits; also: % is scaled to controls: 0 for no effect and ±100 for the full control effect
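P. falciparum expressing integrated firefly luciferase grown in erythrocytes (2% hematocrit, 0.05% parasitemia final) with compounds for 96 hours at 37 C, 5% CO2. Growth inhibition read as loss of luminescence after adding luciferase detection reagent.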
NS1 function inh: inhibitors of influenza NS1 protein function; Potency, µM (highest dose often 46.1 µM), inactives show top-dose activity, positive = more growth; 270,000 compounds, 0.4% hits; calls by dose curve; also: actives are rising curves; nearly all actives have a fitted effect of over 50% in size
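In this qHTS, NS1 from influenza A is expressed in budding yeast, where it slows growth. Cells are switched from glucose to 2% galactose medium (pH 6.0, -URA), treated with compound, and growth recovery is read at OD600.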
SARS PLP yeast: SARS-CoV PLP inhibition in yeast | S. cerevisiae expressing SARS-CoV PLpro, growth rescue | Potency, µM (series often up to 32.9 µM), inactives show at the top dose activity, positive = growth rescue, most hits filed as activators | 330,000 compounds, 0.19% hits | AID 485353; calls by dose curve; also: 0% is about no effect; nearly all actives have a fitted effect of over 55% in size
Pf growth 48h: inhibits P. falciparum growth in the first generation, 48 h; P. falciparum luciferase growth in erythrocytes, 48 h; Potency, µM (titrated, usually from 28.7 µM), inactives show at the highest dose activity change, negative = inhibition, hits mostly inhibitors; 310,000 compounds, 5.9% hits; AID 504832; also: % is scaled to controls: 0 for no effect and ±100 for the full control effect
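Read-out is firefly luciferase luminescence from an integrated reporter in P. falciparum, so falling signal marks reduced parasite growth. Infected erythrocytes were at 2% hematocrit and 0.1% parasitemia (final) in Albumax-supplemented RPMI 1640.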
* marks the source's active call; other numbers are inactive results; ? = inconclusive; . = not tested or not shown; [ ] = remark or other dose. Unless noted, calls follow the shape of the dose curve; as a rule, active = well fitted curve in the direction sought with a large enough effect; inconclusive = small, poorly fitted or top-dose-only effect, or another doubt; inactive = no such curve, though single readings can be large; an effect the other way counts as inactive or inconclusive. Potency is read from the fitted curve at half-maximal effect.

SMILES	HCV inhibitor	AMA1-RON2 inh	Pf growth 96h	NS1 function inh	SARS PLP yeast	Pf growth 48h
CCc1cc(CNC(=O)CCc2nnc(CCCc3ccccc3)o2)on1	14%	-2%	?	-2%	-1%	-10%
COc1ccc(C2C3=C(N=C4SCC(=O)N42)c2ccccc2CC3)cc1 (stereo not given)	-35%	-6%	12µM*	7%	1%	?
COc1cc(CCC(=O)N2CCN(S(=O)(=O)c3ccc(C)cc3)CC2)cc(OC)c1OC	-2%	4%	?	.	-6%	5.2µM*
N#CCc1ccc(OC(=O)c2ccncc2)cc1	24%	-10%	.	.	.	.
CCCNC(=O)C1(S(=O)(=O)c2ccccc2)CC=CC1	10%	-6%	23%	8%	1%	?
N#Cc1cc2c(nc1S(=O)(=O)Cc1ccccc1)CCCC2	13%	4%	16%	.	0%	4%
COc1cccc(CN2CCC2(C)C(=O)Nc2cccc3cccnc23)c1OC (stereo not given)	.	63%	.	.	.	.
Cc1c(C(=O)NN2CCCCC2)nn(-c2ccc(Cl)cc2Cl)c1-c1ccc(Cl)cc1	.	.	8.5µM*	.	.	?
Cc1cc(C)c(-c2csc(NC(=O)C3=COCCO3)n2)cc1C	?	-8%	15%	.	0%	39%
COc1ccc(S(=O)(=O)Nc2ccc(Cc3ccncc3)cc2)cc1OC	?	-16%	-20%	18%	-7%	-3%
Cc1ccc(-n2c(SCC(=O)O)nc3sc4c(c3c2=O)CCCC4)cc1	-6%	-11%	2.9µM*	3%	0%	11%
O=C1C=C(c2cccs2)CC(c2cccs2)C1n1cnc([N+](=O)[O-])c1 (stereo not given)	-7%	-1%	.	-4%	3%	?
Cc1ccc(S(=O)(=O)N2CCOCC2)c2nsnc12	2%	-8%	31%	1%	12%	.
OC[C@@H]1CN(Cc2ccc3c(c2)OCO3)C[C@H](n2cnc3c(NC4CCC4)ncnc32)O1	.	2%	.	.	.	.
COc1ccccc1N(CC(=O)NCC1CCCO1)C(=O)CNS(=O)(=O)c1ccccc1 (stereo not given)	3%	-15%	24%	1%	0%	?
Cc1nc2cc(-c3ccc(Cl)cc3)nn2c(NCCN(C)C)c1C	18µM*	?	10µM*	1%	0%	?
CCC(C)(C(=O)Nc1ccc(OC)cc1)N(C)C(=O)Cn1nnnc1N (stereo not given)	-10%	3%	20%	5%	1%	-14%
O=[N+]([O-])c1cc([As](=O)(O)O)ccc1O	-2%	-10%	1.7µM*	.	1%	2.6µM*
CCOC(=O)c1c(S(=O)(=O)NCc2ccc(C)o2)c(C)n(C)c1C	13%	6%	42%	-9%	-3%	-5%
COc1ccc(-c2cc(=O)[nH]c(=S)[nH]2)cc1	20%	72%	?	6%	-2%	1%
CC(C)(Oc1ccc(Cl)cc1)C(=O)Nc1ccncc1	11µM*	1%	?	-36%	-17%	?
Cc1ccn2cc(-c3cccc(S(=O)(=O)N4CCCC4)c3)nc2c1	11µM*	-5%	15%	-3%	5%	9%
C=CCn1c(O)c(N=NC(=S)Nc2ccccc2C)c2cc(S(=O)(=O)N3CCOCC3)ccc21	?	57%	13µM*	13µM*	-4%	2.9µM*
Cc1cc(C)n2nc(SCC(=O)N3CCN(c4ccc(F)cc4)CC3)nc2n1	8%	-3%	6.6µM*	.	8%	?
COc1ccc(CCn2c(C)cc3c(c2=O)C(c2ccc4c(c2)OCO4)C(C#N)=C(N)O3)cc1OC (stereo not given)	?	0%	.	22%	-2%	8.3µM*
SMILES	HCV inhibitor	AMA1-RON2 inh	Pf growth 96h	NS1 function inh	SARS PLP yeast	Pf growth 48h
O=C(CN(C(=O)c1cccc([N+](=O)[O-])c1)C1CCCCC1)Nc1ccc(Cl)c([N+](=O)[O-])c1	?	9%	?	2%	12%	1.9µM*
COc1cccc(/C=N/NC(=O)c2cc(-c3cccn3C)n[nH]2)c1	-11%	-23%	12µM*	16%	-1%	?
O=C(NC1CCCC1)C1C2C=CC3(CN(Cc4cccs4)C(=O)C13)O2 (stereo not given)	16%	-9%	2%	?	-5%	11%
O=C(Nc1cccc(Br)c1)c1ccc(CN2CCc3ccccc3C2)cc1	2.2µM*	7%	9.3µM*	-69%	.	-9%
O=C(CCc1ccccc1)N/N=C/c1cc(Br)ccc1O	11µM*	59%	6.6µM*	15%	-4%	4.1µM*
CC(C)N(Cc1cn[nH]c1-c1ccc(-c2ccccc2)cc1)Cc1nccn1C	-7%	-15%	-27%	2%	0%	?
Cc1ccc(C)c(S(=O)(=O)N2CCCOC2CNC(=O)C(=O)NCc2ccccn2)c1 (stereo not given)	0%	92%	-6%	-11%	-2%	-17%
CN(C)c1ccc(/C=C/c2c([N+](=O)[O-])c(=O)n(C)c(=O)n2C)cc1	-1%	-7%	16%	-1%	0%	27%
S=C(NCc1ccncc1)Nc1ccc(Cl)cc1	0%	5%	-8%	-1%	-20%	-15%
O=C(COc1ccccc1)Nc1cccc(-c2nn[nH]n2)c1	20%	-5%	-3%	6%	1%	-5%
CCOC(=O)N1CCC(NC(=O)c2cc3cc4cc(OC)ccc4nc3o2)CC1	?	7%	7.4µM*	-10%	-8%	2.9µM*
O=C(Nc1ccc2nc(-c3ccccc3)[nH]c2c1)c1cccs1	?	-2%	?	-1%	-5%	.
CC(=O)OCCCNc1cc(SCc2ccco2)c2nonc2c1[N+](=O)[O-]	0%	-11%	2.3µM*	0%	18%	2%
COc1ccc2c(c1)C(=NNc1ccc(C(=O)O)cc1)c1cc(OC)ccc1-2	14µM*	-1%	35%	11%	0%	?
COc1ccc(CCN2C(=O)C(Oc3ccccc3C)C2c2ccc3c(c2)OCO3)cc1OC (stereo not given)	?	-14%	58%	4%	0%	12µM*
